The source of these data is PubChem BioAssay (Tox21).

A number with no mark means an inactive call. Inconclusive results are not listed. The source made the active and inactive calls. Unless noted, the call rests on the fitted dose curve.

Assay [1] can be described thus: Nuclear factor erythroid 2-related factor 2/antioxidant responsive element (Nrf2/ARE) small molecule agonists: qHTS cell viability counter screen in human keratinocytes (AID 1919968; active means well fitted curve in the direction sought with a large enough effect in the repeat runs; an effect the other way counts as inactive or inconclusive; further: nearly all actives have a fitted effect of over 55% in size; further: potency means the concentration at half of the fitted maximal effect). In a few lines: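 KeratinoSens HaCaT cells, 1,500/well, preincubated 5 h, then exposed to compounds in DMSO for 23 h at 37 C/5% CO2. Viability read as CellTiter-Fluor fluorescence after 1 h, in the same wells as the ARE-luciferase read.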
In general terms: Quantitative high-throughput screening tests each substance at several concentrations.

Assay [2] is described as follows: Nuclear factor erythroid 2-related factor 2/antioxidant responsive element (Nrf2/ARE) small molecule agonists: luciferase reporter gene qHTS assay in human keratinocytes (AID 1919969). Further: nearly all actives have a fitted effect of over 35% in size. On the technique in general: Reporter assays use an easily measured gene product as a stand-in for the process of interest.
Assay [3] deals with Gonadotropin-releasing hormone receptor (Homo sapiens) (UniProt P30968). The assay is described as follows: Human gonadotropin-releasing hormone receptor (GnRHR) small molecule agonists, calcium flux assay in GnRHR-HEK293 cells (AID 1920063). Further: nearly all actives have a fitted effect of over 35% in size. In outline: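 HEK293 cells stably expressing human GnRHR were dye-loaded for 1 h at 37 C. Compound was added in agonist mode and fluorescence (Ex/Em 480/540) recorded kinetically for 3 min. Fifteen concentrations, triplicates.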
(A change in cytosolic calcium serves as a functional read-out for many receptors and channels.)

Assay [4] addresses KiSS-1 receptor (Homo sapiens) (UniProt Q969F8). The assay is described as follows: Human kisspeptin (KISS1R) small molecule agonists, calcium flux assay in KISS1R-HEK293 cells (AID 1920064; active means well fitted curve in the direction sought with a large enough effect in the repeat runs; an effect the other way counts as inactive or inconclusive). In outline: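 HEK293 cells stably expressing human KISS1R were loaded with calcium dye for 1 h at 37 C, then given compound; fluorescence (Ex/Em 480/540) was read kinetically for 3 min. Fifteen concentrations, triplicate.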

A short description of assay [5]: G protein-coupled receptor (GPCR) small molecule agonists, calcium flux assay: HEK293 wild type cell line counter screen (AID 1920065). In outline:
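Wild-type HEK293 cells plated 18 h, loaded with calcium dye 1 h at 37 C, then compounds added in agonist mode (ATP as positive control). Kinetic fluorescence Ex/Em 480/540 recorded 3 min at 1 sec intervals; 15 concentrations, triplicate.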

Assay [6] is described as follows: p53 small molecule agonists, cell-based qHTS assay with human liver microsomes (AID 1963577).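 Further: p53 response element beta-lactamase reporter cells with liver microsomes plus NADPH.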 In a few lines:
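Metabolically competent format: test substances, human liver microsomes and NADPH (both 0.5 mg/mL final) incubated with p53RE-bla cells 16 h at 37 C. Beta-lactamase reporter signal then quantified by fluorescence.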

Assay [7] in a line: p53 small molecule agonists, cell-based qHTS assay with rat liver microsomes (AID 1963578). In outline: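 Each plate received p53RE-bla cells, then compound, then rat liver microsomes and NADPH (both 0.5 mg/mL final). Plates were held 16 h at 37 C, and beta-lactamase activity was detected with LiveBLAzer over 2 h.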
A short description of assay [8]: p53 small molecule agonists, cell-based qHTS assay with human liver microsomes: qHTS cell viability counter screen (AID 1963579). Further: nearly all actives have a fitted effect of over 45% in size. In outline:
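Tox21 library compounds, delivered from DMSO stocks, were tested on p53RE-bla cells together with 0.5 mg/mL human liver microsomes and 0.5 mg/mL NADPH (final) over 16 h at 37 C; CellTiter-Glo luminescence served as the cytotoxicity measure.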

Assay [9] is described as follows: p53 small molecule agonists, cell-based qHTS assay: qHTS cell viability counter screen (AID 1963581). Further: nearly all actives have a fitted effect of over 45% in size. In outline: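 p53RE-bla HCT-116 cells, compounds added 5 h after plating and incubated 16 h at 37 C. Cytotoxicity measured in the same wells as intracellular ATP by CellTiter-Glo luminescence after 30 min at room temperature.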
Assay [10] is described as follows: p53 small molecule agonists, cell-based qHTS assay (AID 1963582; active means well fitted activation curve with a large enough effect in the signal ratio in the repeat runs, not every such curve was filed as active; the % refers to the signal ratio). In a few lines:
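p53RE-bla reporter cells, compounds added in DMSO after 5 h plating, incubated 16 h at 37 C. Beta-lactamase read via 2 h room-temperature LiveBLAzer B/G FRET substrate, fluorescence intensity.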

A short description of assay [11]: cAMP Responsive Elements (CRE) small molecule agonists, cell-based qHTS assay (AID 1963590). In outline: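 CRE-bla HEK 293T cells, 2,000/well in DMEM with 10% dialyzed FBS and 25 mM HEPES, pre-incubated 18 h at 37 C, then exposed to compound 3 h at 37 C. Beta-lactamase reporter read with LiveBLAzer B/G FRET substrate after 2 h at room temperature.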
Assay [12] in a line: cAMP Responsive Elements (CRE) small molecule antagonists, cell-based qHTS assay (AID 1963591; active means well fitted inhibition curve with a large enough effect in the signal ratio in the repeat runs, not every such curve was filed as active; the % refers to the signal ratio). In outline:
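CRE-bla HEK293T cells plated 18 h, then given compound plus NKH477 at 0.25 uM final for 3 h at 37C. Beta-lactamase reporter read with LiveBLAzer B/G FRET substrate after 2 h at room temperature.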

Assay [13] deals with Beta-2 adrenergic receptor (Homo sapiens) (UniProt P07550). As to the kind of experiment: Adrenergic beta2 receptor (ADRB2) small molecule antagonists, cell-based qHTS assay (AID 1963592). Further: series mostly up to about 92 µM; nearly all actives have a fitted effect of over 50% in size. In outline: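 Cells (CHO, stable ADRB2 overexpression) incubated 18-20hr at 37C; compounds added from DMSO; agonist mix (1nM isoproterenol, 100uM IBMX, 25uM Ro-20-1724) added; 0.5hr RT; d2-cAMP and anti-cAMP-cryptate added; 1hr RT; 665/615 nm read.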

Assay [14] has as its target D(2) dopamine receptor (Homo sapiens) (UniProt P14416). The assay is described as follows: Dopamine D2 receptor (DRD2) small molecule agonists, cell-based qHTS assay (AID 1963594). Further: nearly all actives have a fitted effect of over 35% in size. In a few lines: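 HEK293 cells stably expressing human DRD2, pre-treated with PDE inhibitor Ro20-1724 (0.1 mM final) and compound 10 min at room temperature, then stimulated with NKH477 (200nM […]) for 30 min. cAMP read by HTRF (665/620 nm).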

Assay [15] shares this target. As to the kind of experiment: Dopamine D2 receptor (DRD2) small molecule antagonists, cell-based qHTS assay (AID 1963595; active means well fitted inhibition curve with a large enough effect in the signal ratio in the repeat runs, with a control signal flat; the % refers to the signal ratio). In outline:
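Stable D2 receptor HEK293 line, 24 h after seeding. Compound preincubated 10 min, then quinpirole (12 nM) with forskolin analogue NKH477 (200 nM), 30 min, room temperature. Detection by time-resolved FRET of cAMP.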

Assay [16] concerns the target 5-hydroxytryptamine receptor 2A (Homo sapiens) (UniProt P28223). As to the kind of experiment: 5-hydroxytryptamine receptor 2A (HTR2A) small molecule antagonists, cell-based qHTS assay (AID 1963586). Further: nearly all actives have a fitted effect of over 45% in size. In a few lines:
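Antagonist-mode intracellular calcium assay: DOI (4 nM) added after 5 min compound pre-incubation at room temperature to dye-loaded HTR2A-CHO cells. Fluorescence followed for 3 min, sampled every second.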

The target is the same in assay [17]. As to the kind of experiment: 5-hydroxytryptamine receptor 2A (HTR2A) small molecule agonists, cell-based qHTS assay (AID 1963587). Further: nearly all actives have a fitted effect of over 30% in size. In outline: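 CHO cells stably expressing human HTR2A, plated 18 h, loaded with calcium dye 1 h at 37 C. Agonist mode: compounds added and intracellular calcium fluorescence recorded kinetically for 2 min at 1 sec intervals.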
Assay [18] concerns the target Muscarinic acetylcholine receptor M1 (Homo sapiens) (UniProt P11229). As to the kind of experiment: Cholinergic receptor muscarinic 1 (CHRM1) small molecule antagonists, cell-based qHTS assay (AID 1963588). Further: nearly all actives have a fitted effect of over 40% in size. In outline: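 CHRM1-CHO calcium-flux assay, antagonist mode. Cells were seeded 18 h, dye-loaded 1 h at 37 C and given compound for 5 min at RT, then acetylcholine was added at 50nM. FDSS fluorescence was read 3 min; 15 concentrations, three runs.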

For assay [19] the target is unchanged. As to the kind of experiment: Cholinergic receptor muscarinic 1 (CHRM1) small molecule agonists, cell-based qHTS assay (AID 1963589). Further: nearly all actives have a fitted effect of over 35% in size. In a few lines:
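CHO cells stably expressing human CHRM1 were loaded with calcium dye for 1 h at 37 C, then compound was added in agonist mode. Intracellular calcium fluorescence was followed kinetically at 1 s intervals. Fifteen concentrations were tested in three independent runs.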

Assay [20] can be described thus: p53 small molecule agonists, cell-based qHTS assay with rat liver microsomes: qHTS cell viability counter screen (AID 1963580). Further: nearly all actives have a fitted effect of over 45% in size. In outline:
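p53RE-bla HCT-116 cells were exposed 16 h at 37 C to compounds with rat liver microsomes (0.5 mg/mL) and NADPH (0.5 mg/mL). Viability was measured in the same wells as ATP content by CellTiter-Glo luminescence.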

Beta-2 adrenergic receptor (Homo sapiens), sequence (P07550 whole entry, looked up): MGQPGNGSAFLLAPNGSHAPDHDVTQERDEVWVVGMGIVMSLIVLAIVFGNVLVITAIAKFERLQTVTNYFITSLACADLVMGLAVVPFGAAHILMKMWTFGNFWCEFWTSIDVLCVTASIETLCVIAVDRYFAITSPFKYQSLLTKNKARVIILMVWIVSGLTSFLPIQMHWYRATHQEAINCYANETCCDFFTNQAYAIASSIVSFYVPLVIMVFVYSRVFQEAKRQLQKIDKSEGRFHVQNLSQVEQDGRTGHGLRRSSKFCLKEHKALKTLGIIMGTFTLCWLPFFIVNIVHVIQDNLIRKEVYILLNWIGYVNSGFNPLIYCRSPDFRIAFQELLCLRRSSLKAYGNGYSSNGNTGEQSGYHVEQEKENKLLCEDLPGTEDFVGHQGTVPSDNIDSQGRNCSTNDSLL
D(2) dopamine receptor (Homo sapiens), sequence (P14416 whole entry, looked up): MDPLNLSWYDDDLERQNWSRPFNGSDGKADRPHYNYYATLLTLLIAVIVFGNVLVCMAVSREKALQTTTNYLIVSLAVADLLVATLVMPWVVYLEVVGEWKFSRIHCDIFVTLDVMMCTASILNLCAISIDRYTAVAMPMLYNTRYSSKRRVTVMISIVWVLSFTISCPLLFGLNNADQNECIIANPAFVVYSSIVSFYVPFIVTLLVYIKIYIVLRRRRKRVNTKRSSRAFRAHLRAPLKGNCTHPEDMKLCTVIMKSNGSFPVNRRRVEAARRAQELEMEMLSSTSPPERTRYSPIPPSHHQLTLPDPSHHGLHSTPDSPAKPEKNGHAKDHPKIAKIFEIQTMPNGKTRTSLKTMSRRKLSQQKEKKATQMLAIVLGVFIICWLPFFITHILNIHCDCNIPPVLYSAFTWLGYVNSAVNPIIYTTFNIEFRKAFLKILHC
KiSS-1 receptor (Homo sapiens), sequence (Q969F8 whole entry, looked up): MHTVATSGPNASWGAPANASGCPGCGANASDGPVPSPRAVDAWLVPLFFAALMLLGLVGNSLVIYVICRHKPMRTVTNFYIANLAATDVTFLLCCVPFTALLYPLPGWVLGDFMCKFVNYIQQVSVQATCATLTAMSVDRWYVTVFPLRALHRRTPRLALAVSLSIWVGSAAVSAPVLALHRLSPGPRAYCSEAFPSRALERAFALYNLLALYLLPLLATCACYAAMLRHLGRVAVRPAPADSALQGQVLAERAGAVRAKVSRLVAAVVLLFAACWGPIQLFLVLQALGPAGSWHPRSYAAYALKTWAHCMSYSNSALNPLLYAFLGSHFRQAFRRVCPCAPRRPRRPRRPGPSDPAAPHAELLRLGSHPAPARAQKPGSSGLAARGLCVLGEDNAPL
Gonadotropin-releasing hormone receptor (Homo sapiens), sequence (P30968 whole entry, looked up): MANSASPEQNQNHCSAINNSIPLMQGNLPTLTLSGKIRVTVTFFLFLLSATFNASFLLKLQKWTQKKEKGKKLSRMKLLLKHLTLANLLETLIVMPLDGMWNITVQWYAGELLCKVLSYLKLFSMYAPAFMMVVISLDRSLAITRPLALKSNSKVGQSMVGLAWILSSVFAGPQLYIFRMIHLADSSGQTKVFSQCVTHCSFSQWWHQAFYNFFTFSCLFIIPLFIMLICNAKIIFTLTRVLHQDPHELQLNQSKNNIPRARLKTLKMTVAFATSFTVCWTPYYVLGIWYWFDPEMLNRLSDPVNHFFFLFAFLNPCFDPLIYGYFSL
5-hydroxytryptamine receptor 2A (Homo sapiens), sequence (P28223 whole entry, looked up): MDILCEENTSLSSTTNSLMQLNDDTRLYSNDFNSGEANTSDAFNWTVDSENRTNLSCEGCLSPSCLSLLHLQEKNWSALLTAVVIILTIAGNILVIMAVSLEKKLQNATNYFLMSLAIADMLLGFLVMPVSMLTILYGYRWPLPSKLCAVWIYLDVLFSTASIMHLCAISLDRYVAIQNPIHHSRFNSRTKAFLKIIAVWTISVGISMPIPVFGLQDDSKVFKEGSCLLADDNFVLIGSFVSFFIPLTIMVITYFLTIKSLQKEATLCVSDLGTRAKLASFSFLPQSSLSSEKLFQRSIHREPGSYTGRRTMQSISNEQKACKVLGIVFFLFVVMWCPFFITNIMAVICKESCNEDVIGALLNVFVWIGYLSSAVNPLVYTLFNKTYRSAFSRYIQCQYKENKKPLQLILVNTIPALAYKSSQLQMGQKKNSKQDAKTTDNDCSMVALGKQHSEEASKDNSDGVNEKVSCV
Muscarinic acetylcholine receptor M1 (Homo sapiens), sequence (P11229 whole entry, looked up): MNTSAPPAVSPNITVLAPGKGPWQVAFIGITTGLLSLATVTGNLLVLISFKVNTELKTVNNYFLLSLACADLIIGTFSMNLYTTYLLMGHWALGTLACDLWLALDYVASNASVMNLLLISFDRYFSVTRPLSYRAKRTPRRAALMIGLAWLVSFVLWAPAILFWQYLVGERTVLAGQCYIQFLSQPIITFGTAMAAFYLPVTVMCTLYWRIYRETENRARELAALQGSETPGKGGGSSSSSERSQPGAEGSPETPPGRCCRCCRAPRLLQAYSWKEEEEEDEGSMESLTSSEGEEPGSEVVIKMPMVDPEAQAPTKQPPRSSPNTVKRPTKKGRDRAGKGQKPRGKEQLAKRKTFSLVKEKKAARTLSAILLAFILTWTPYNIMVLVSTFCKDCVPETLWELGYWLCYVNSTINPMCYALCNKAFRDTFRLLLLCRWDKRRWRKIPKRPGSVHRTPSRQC

For `Nc1[nH]c(=O)ncc1F`, the Potency result in [1], in assay [2], in assay [3], in assay [6], in [7] and in [8] was “inactive” in each case. For the same compound, the Potency result in [9], in [10], in assay [11], in assay [12], in assay [13] and in assay [14] was “inactive” each time. The Potency result in assay [15] is “inactive”. Besides, the outcome in assay [4] and in [5] was inactive.
Take `CN(C)C/C=C(/c1ccc(Br)cc1)c1cccnc1`: the Potency entry in [1], in assay [2], in assay [3], in assay [6], in assay [7] and in assay [8] was “inactive” each time. The Potency entry in [10], in assay [16], in assay [17], in assay [18], in assay [19] and in [11] was “inactive” throughout. For the same compound, the Potency entry in assay [12] was “inactive”. The outcome in [4] and in [5] was inactive.
For `COc1cc2nc(N3CCN(C(=O)C4CCCO4)CC3)nc(N)c2cc1OC` (stereo not drawn), the Potency entry in assay [1], in [2], in assay [3], in [6], in [7] and in assay [8] was “inactive” in each case. Besides, the Potency entry in assay [9], in assay [10], in [11], in [12], in [14] and in assay [15] was “inactive” each time. For the same compound, the outcome in assay [4] and in assay [5] was inactive.
As to `Nc1c(N=Nc2ccc(-c3ccc(N=Nc4cc(S(=O)(=O)O)c5ccccc5c4N)cc3)cc2)cc(S(=O)(=O)O)c2ccccc12`, the Potency in [1] is 30.6 µM (active). For the same compound, the Potency entry in assay [2], in assay [3], in assay [6], in assay [7], in assay [8] and in assay [16] was “inactive” throughout. The Potency result in assay [18], in [19], in assay [11] and in [12] was “inactive” throughout. For the same compound, the result in assay [4] and in assay [5] was inactive.
In the case of `CCc1nnc(NS(=O)(=O)c2ccc(N)cc2)s1`, the Potency result in [1], in [2], in assay [3], in assay [6], in assay [7] and in assay [20] was “inactive” throughout. Also, the Potency result in assay [9], in assay [10], in assay [16], in [17], in assay [18] and in assay [19] was “inactive” throughout. Further, the Potency entry in assay [11], in assay [12], in assay [13] and in assay [15] was “inactive” each time. The outcome in assay [4] and in assay [5] was inactive.
For `CO[Si](CCCS)(OC)OC`, the Potency result in assay [1], in assay [2], in [3], in assay [6], in assay [7] and in assay [20] was “inactive” each time. Moreover, the Potency result in assay [9], in assay [10], in [16], in assay [17], in [18] and in assay [19] was “inactive” throughout. Further, the Potency result in assay [11], in assay [12], in [13], in assay [14] and in assay [15] was “inactive” throughout. Further, the outcome in [4] and in assay [5] was inactive.
With `OC[C@H](Cc1cccc(O)c1)[C@H](CO)Cc1cccc(O)c1`, the Potency entry in [1], in assay [2], in assay [3], in [6], in [7] and in [20] was “inactive” each time. The Potency entry in [9], in assay [10], in [16], in assay [17], in assay [18] and in [19] was “inactive” in each case. Moreover, the Potency result in [11], in assay [12], in assay [13], in assay [14] and in [15] was “inactive” each time. For the same compound, the result in assay [4] and in [5] was inactive.
